Assay results taken from PubChem BioAssay (NCATS).
Inconclusive results are not listed. Values without a mark were called inactive. Activity calls are given as the source filed them. The call rests on the fitted dose curve; in most records, active means well fitted inhibition curve with a large enough effect; inconclusive means small, poorly fitted or top-dose-only effect; inactive means flat fitted curve, though single readings scatter.

assay: P-glycoprotein substrates identified in KB-8-5-11 adenocarcinoma cell line, qHTS therapeutic library screen (AID 1346987); conditions: KB-8-5-11 (P-gp overexpressing) viability, CellTiter-Glo, 72 h; series mostly up to 44.5 µM; activity change, negative = cytotoxicity: at the top concentration; further: nearly all actives have a fitted effect of over 65% in size
Procedure, shortened: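 Steps: plate 500 KB-8-5-11 cells/well in DMEM + 10% FCS (colchicine removed); pin compounds in dose-response; incubate 72 h, 37 degree C, 5% CO2; add CellTiter-Glo, 5 min; read luminescence.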
On the % scale 0 is the no-effect control and ±100 the full control effect.

SMILES	activity change, negative = cytotoxicity	outcome
O=C(O)c1cc(C(F)(F)F)ccc1N1CC[C@H](OCc2ccccn2)C1	6.46%	
CCC(C)/C=C(C)/C=C/C1=CC2=CC(=O)C(C)(O)C(OC(C)=O)C2CO1 (stereo unspecified)	-10.2%	
C[C@]1(OC(=O)/C=C/c2ccc(O)cc2)C[C@@H](O)[C@]2(O)C=CO[C@@H](O[C@@H]3O[C@H](CO)[C@@H](O)[C@H](O)[C@H]3O)C12 (stereo partly specified)		inactive [at 17.3 µM]
CC1(C)CC[C@]2(C(=O)O)CC[C@]3(C)C(=CCC4[C@@]5(C)C[C@@H](O)[C@H](O)[C@@](C)(CO)C5CC[C@]43C)C2C1 (stereo partly specified)	0.917% [at 17.3 µM]	
CC1=C2C[C@@]3(C)C(CCC[C@@H]3C)C(O)C2(O)OC1=O (stereo partly specified)	-12.2%	
CS(=O)(=O)c1ccccc1N1CCN(c2nc3c(c(=O)[nH]2)CSCC3)CC1	5.4%	
CC(C)(C)NS(=O)(=O)c1ccc(-c2ccc3[nH]nc(N)c3c2)cc1	-2.34%	
COc1ccc2[nH]c(S(=O)Cc3ncc(C)c(OC)c3C)nc2c1 (stereo unspecified)	-10.2%	
O=C(Nc1cc(-c2ccccc2)nn1-c1ccccc1F)c1ccc([N+](=O)[O-])cc1	-21.4%	
COc1ccc(CC(=O)NCc2ccccc2-c2ccccc2C(=O)NCCc2cccnc2)cc1	-14.2%	
OC[C@@]1(O)CO[C@H](OC[C@H]2O[C@@H](OC(CCCCc3ccc(O)cc3)CCc3ccc(O)cc3)[C@H](O[C@H]3OC[C@](O)(CO)[C@H]3O)[C@@H](O)[C@@H]2O)[C@@H]1O (stereo partly specified)	4.32% [at 17.3 µM]	
